Screen size: about 69,000 compounds; about 8,600 (12%) showed an effect of 50% or more. This is one part of a sample in which strong results are shown more often than they occur.

This assay relates to Plasmodium berghei. Kind of assay: Screen against P. berghei liver stage (PbLuc), transformed with Luciferase, at 10uM. The class given is functional, HepG2. The settings on record: tested at 10 uM.
`CC(C)=CCN1C[C@@H]2CC[C@H]1CN(Cc1cc(=O)[nH]c(=O)[nH]1)C2`: the INHIBITION is on record as 39%.
Next, `Cn1c(CO)nnc1SCc1c(F)cccc1Br`: 15.5%; `Cc1ccc(N2CC[C@@H]3O[C@@H](c4ccncn4)C[C@H]3C2)nn1`: 37.8%; `COCCNC(=O)NC1(c2nc(-c3ccncc3)no2)CCCCC1`: 56.3%.
In the case of `NC(=O)C(NC(=O)COC1CCCCC1)c1ccccc1` (stereo not drawn), the INHIBITION was 22.5%.
Then `c1ccc(CN2CCN(Cc3cscn3)CC2)cc1`, with 19.4%; and `Cn1nc(N2CCCC(C(=O)Nc3nc4ccccc4s3)C2)ccc1=O` (stereo not drawn), with 82.2%; and `Cc1cnc2c(c1NCc1ccncc1)c(=O)n(C)c(=O)n2C`, with -14.6%.
Consider `COCCN1CCC2(CC1)CN(C(=O)C1CC1)c1ccc(F)cc12`, for which the INHIBITION is on record as 34.6%.
Consider `Cc1cccc(CN2C[C@@H]3OCCN(c4ccnc(N(C)C)n4)[C@@H]3C2)c1`, for which the INHIBITION is 77.5%.
For the compound `CN(Cc1nnc(C2CC2)n1C)S(=O)(=O)c1ccc(F)c(C#N)c1`, the INHIBITION is -6.46%.
Consider `Cc1ccc(CN2CCC(c3cnccn3)CC2)s1`, for which the INHIBITION is recorded as 18.9535%.
Next, `Cn1cc(CCNC(=O)NCc2ccc3c(c2)OCCO3)cn1`: 24.5%; `O=C(Cc1cccs1)NCC1(O)CCSC1` (stereo not drawn): 54.8%.
For the compound `CCc1nc(CN2CCCN(c3nn4cc(C)nc4s3)CC2)no1`, the INHIBITION was 85.2%.
In the case of `CCn1nc(C)c(CCNC(=O)c2cccc(NCC(=O)O)c2)c1C`, the INHIBITION worked out at 22.3%.
Next, `Cc1ccc(N2CCc3c(CN(C)Cc4ccco4)cncc3C2)nn1`: -11.2%.
Next, `O=C(c1ccsc1)N1CCC(c2nnc(C3CC3)o2)CC1`: 14.3%; `CCN(CC)CCNC(=O)c1ccc(Cl)c(NS(C)(=O)=O)c1`: 18.6%; `CCc1ccc(NC(=O)N2C[C@@H]3C[C@H](C(=O)N4CCCC4)[C@H](C2)O3)cc1`: 45.4%.
As for `N#Cc1ccc(N2CC3(CCN(c4nccs4)C3)C2)nc1`, the INHIBITION is 37.9%.
Turning to `NC(=O)COc1ccc(CNCc2ccc(Cl)c(F)c2)cc1`, the INHIBITION is 0.426%.
Regarding `CCOc1ccc(C#N)cc1NCC(=O)NC1(C#N)CCCC1`, the INHIBITION is on record as -2.53%.
As to `CCOc1ncccc1CNC(=O)Nc1ccccc1`, the INHIBITION is 31.3%.
Then `Cc1cccn2cc(CC(=O)N(CCN(C)C)CC3CCCO3)nc12` (stereo not drawn), with 58.5%; and `c1csc(CN2CCc3c(CNc4nncs4)cncc3C2)c1`, with 42.7%; and `Cc1cccc(-c2noc(CNC(C)Cn3cc(C)cn3)n2)c1` (stereo not drawn), with 25.4%.
Then `CCCn1nc2c(cc1=O)CN(CC(=O)Nc1ccncc1)CC2`, with 40.3%; and `O=C(N1CCOCC1)[C@@]12CCO[C@@H]1CCN(CCN1CCCCC1)C2`, with -22.9%; and `CCn1ccnc1CN1CCCC(CO)(Cc2cccc(Cl)c2)C1` (stereo not drawn), with 79.3%.
In the case of `CCCS(=O)(=O)N1C[C@@H](OCc2ccncc2)[C@H]2OCCC[C@H]21`, the INHIBITION came out at -7.2%.
For `COc1ccc(N2CCN(C(=O)[C@@H]3C[C@@H](O)CN3)CC2(C)C)cc1`, the INHIBITION stood at 35.3%.
On to `CCCc1cc(CNC2CCN(c3cc(C(C)C)nc(C)n3)CC2)on1`, for which the INHIBITION was determined as 61.3%.
Then `CCOC(=O)CNC(=O)N1CCCC(CNC(=O)c2ccco2)C1` (stereo not drawn), with 3.73%; and `O=C(C1CC(F)(F)C1)N1C[C@@H]2CN(CC3CCCC3)CCO[C@@H]2C1`, with 20.6%.
For the compound `c1cc(COC[C@]23COC[C@H]2CN(Cc2ccncc2)C3)ccn1`, the INHIBITION is given as 43.9%.
Then `CC(C)CN1CC2(CCN(C(=O)c3cnccn3)CC2)CC1=O`, with -33%; and `CN(C)c1ccc(C(=O)N2CCCc3cc(OC(F)(F)F)ccc32)cn1`, with 26.7%; and `CC(=O)c1cccc(OCCCC(=O)N(C)Cc2cnn(C)c2)c1`, with 82.2%.
Next, `Cc1nc(Cn2c3c(ccc2=O)CC(N)CC3)cs1` (stereo not drawn): 9.65%.
Next, `c1cc(CN2CCC3(CCOCC3COCC3CC3)CC2)co1` (stereo not drawn): 38.3%; `O=C(Nc1ccnn1Cc1ccccc1Cl)C1CCS(=O)(=O)C1` (stereo not drawn): -4.12%; `Cc1cc(C(F)F)nn1CC(=O)NCc1nccn1C`: 8.32%.
As for `COc1ccnc(N2CCC3(CCCN(CC4CC4)C3=O)C2)n1` (stereo not drawn), the INHIBITION was 30.3%.
Then `Cc1cc(C)cc(NS(=O)(=O)c2cc3c(c(C(=O)O)c2)OCCO3)c1`, with 57.2%.
Next, `CCOc1cc(C)nc(N2CCN(C(=O)c3csnn3)CC2)n1`: 33.8%; `CN(Cc1ccc(-n2cccn2)cc1)c1nc(N)nc2c1CCNCC2`: 45%.
Next, `CCCc1cc(N2CCC(NCC3(O)CCCCC3)CC2)nc(C)n1`: 6.69%; `Cc1cc(F)cc(S(=O)(=O)NCCCN2CCC(O)CC2)c1`: 25.1%.
As to `CC(C)(C)n1ncc2c1NC(=O)CSC2c1ccsc1` (stereo not drawn), the INHIBITION is -14.7%.
Next, `Cc1cc(CC(C)NC(=O)COc2ccc(F)cc2F)[nH]n1` (stereo not drawn): 40.6%; `CCCS(=O)(=O)N1CCC2(CC1)CC(N1CCCC1)c1ccccc12` (stereo not drawn): 71.8%.
Next, `CCCc1nnc(N2CC[C@](C)(O)[C@H](C)C2)s1`: -50.3%.

These data come from ChEMBL document CHEMBL4513216, “Probing the Open Global Health Chemical Diversity Library for Multistage-Active Starting Points for Next-Generation Antimalarials” (ACS Infect Dis, 2020).
